Screening results deposited in PubChem BioAssay by several laboratories.
Most compounds without a hit are left out; they make up all but 4.2% or so of the library.
AHR activator: AHR activators, primary screen, cell-based, luminescence, luciferase reporter, human; AID 2796, 2010; AHR-responsive luciferase reporter cells; activation, % at 5 µM; Aryl hydrocarbon receptor (Homo sapiens), P35869; 320,000 tested, 2.5% active; in the data active means activation above about 47%;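 further: 0% = vehicle wells and 100% = reference agonist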
Target sequence (P35869 whole entry, looked up): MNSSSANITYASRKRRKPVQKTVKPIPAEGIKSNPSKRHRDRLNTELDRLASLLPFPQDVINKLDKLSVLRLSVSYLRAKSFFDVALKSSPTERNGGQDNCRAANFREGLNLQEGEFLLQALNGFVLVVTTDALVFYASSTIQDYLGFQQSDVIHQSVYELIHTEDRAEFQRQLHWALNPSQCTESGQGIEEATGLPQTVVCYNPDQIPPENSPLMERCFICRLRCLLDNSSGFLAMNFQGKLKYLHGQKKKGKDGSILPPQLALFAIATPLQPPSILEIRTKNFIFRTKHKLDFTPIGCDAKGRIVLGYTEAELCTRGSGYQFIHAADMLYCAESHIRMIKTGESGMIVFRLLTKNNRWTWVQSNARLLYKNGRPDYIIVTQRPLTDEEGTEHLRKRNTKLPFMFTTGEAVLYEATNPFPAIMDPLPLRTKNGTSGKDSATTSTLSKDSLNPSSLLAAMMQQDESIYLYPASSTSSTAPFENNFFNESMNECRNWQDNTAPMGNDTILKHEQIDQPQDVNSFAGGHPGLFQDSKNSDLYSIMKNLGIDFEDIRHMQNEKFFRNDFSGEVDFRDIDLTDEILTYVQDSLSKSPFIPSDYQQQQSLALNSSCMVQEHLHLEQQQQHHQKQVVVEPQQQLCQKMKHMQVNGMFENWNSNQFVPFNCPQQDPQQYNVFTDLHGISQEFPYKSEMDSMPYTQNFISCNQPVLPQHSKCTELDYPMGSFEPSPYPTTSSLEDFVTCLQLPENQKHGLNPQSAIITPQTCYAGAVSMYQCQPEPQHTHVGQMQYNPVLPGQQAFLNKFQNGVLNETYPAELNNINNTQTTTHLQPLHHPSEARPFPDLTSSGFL
Wnt act: Wnt/beta-catenin pathway activators, primary screen, cell-based, plate reader, single point; AID 743398, 2014; 300,000 tested, 1.2% active; Wnt/beta-catenin reporter cell assay, activator; activation, % at 9.35 µM; in the data active means activation above about 30%, passing the limit was not always enough; inconclusive means no clear call, values can overlap the other calls;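 further: 0% = neutral control wells and 100% = positive control wells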
MITF act: activators of MITF-driven TRPM1 promoter reporter, primary screen, cell-based, SK-MEL-5, luciferase, single point. SK-MEL-5 TRPM1-promoter luciferase, 24 h; % of positive control, neutral wells = 0. activation, % at 12.5 µM. 300,000 tested, 0.75% active;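 active means mean activation of at least 80% with every replicate also reaching 80%; inconclusive means mean reaches 80% but some replicate falls short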;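 further: 0% = neutral control wells and 100% = parthenolide positive control wells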
GAA850 FXN act: FXN promoter activators, primary screen, cell-based, luciferase luminescence, HEK293 lucGAA850 | HEK293 lucGAA850 FXN promoter luciferase reporter, 24 h; percent of 10 µM SAHA response | activation, % at 6 µM | 360,000 tested, 0.56% active;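 active means activation above the average of all compounds screened plus 3 SD, cutoff fixed separately per campaign, cut at about 7.5% in these data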;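 further: 0% = DMSO wells and 100% = 10 µM SAHA wells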
esBAF inh: Bmi1 luciferase reporter increase in mESCs, primary screen, esBAF inhibitor project, mouse ES cells, Bmi1 luciferase knock-in, single point; 24 h; 100% = twice the neutral-well signal; 350,000 tested, 2% active; AID 602393, 2012; reporter increase, % at 12.5 µM; in the data active means activation above about 40%; inconclusive means no clear call, values can overlap the other calls;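 further: 0% = median of the plate's neutral control wells and 100% = double that signal; a rise in the Bmi1 reporter signal indicates esBAF inhibition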
Ring1 derepress: Ring1 mRNA increase in mouse ESCs, confirmation, esBAF inhibitor project, cell-based, mouse ESC, RT-qPCR, cherry-pick; shares compounds with esBAF inh; 550 tested, under 10 active; mouse ESC E14, Ring1 mRNA RT-qPCR fold change; fold change at 33 µM;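 active means Ring1 gene expression raised more than 2-fold over untreated cells in both replicates at either tested dose; inconclusive means only one replicate above 2-fold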;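 further: Ring1 transcript normalised to actin housekeeping signal by TaqMan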
Fgf4 repress: Fgf4 mRNA decrease in mouse ESCs, confirmation, esBAF inhibitor project, cell-based, mouse ESC, RT-qPCR, cherry-pick. shares compounds with esBAF inh. mouse ESC E14, Fgf4 mRNA qPCR fold change; hits give low values. Fgf4 expression fold change at 33 µM. 550 tested, 4% active. AID 743177, 2013;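 active means Fgf4 expression under 0.8 fold of control in both repeat measurements at one or both tested doses; inconclusive means under 0.8 fold in just a single repeat measurement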;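 further: Fgf4 transcript normalised to actin in duplex TaqMan qPCR; cells exposed to compound for 24 h before lysis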
Bmi1 derepress: esBAF inhibition via Bmi1 de-repression, confirmation, cell-based, RT-qPCR, mouse ESC, single point, cherry-pick. mouse ESE14 ES cells, Bmi1 mRNA qPCR fold; hits give high values. fold change at 33 µM. AID 743180, 2013. shares compounds with esBAF inh. 550 tested, under 10 active;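 active means Bmi1 expression fold change above 6 at either tested concentration, seen in replicate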;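 further: higher fold means more Bmi1 de-repression and stronger esBAF inhibition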
A549 cytotox: A549 cell cytotoxicity, cytotoxicity control, plate reader, single point, cherry-pick. AID 743188, 2013. 550 tested, under 10 active. shares compounds with esBAF inh. cell viability change % (negative = cytotoxic), % at 25 µM, hits read low; call rule not given here
HepG2 cytotox SP: HepG2 cell cytotoxicity, cytotoxicity control, plate reader, single point, cherry-pick. shares compounds with esBAF inh. hits give low values. activity change, negative = inhibition, % at 25 µM. 550 tested, 4% active; in the data active means activity change below about -50%
HEK293 cytotox SP: HEK293 cell cytotoxicity, cytotoxicity control, plate reader, single point, cherry-pick; shares compounds with esBAF inh; activity change, negative = inhibition, % at 25 µM, hits read low; 550 tested, 3% active; AID 743190, 2013; in the data active means activity change below about -38%, passing the limit was not always enough
Starred values were filed as active, the others as inactive; ? = inconclusive; / = not tested or not shown.

SMILES | AHR activator | Wnt act | MITF act | GAA850 FXN act | esBAF inh | Ring1 derepress | Fgf4 repress | Bmi1 derepress | A549 cytotox | HepG2 cytotox SP | HEK293 cytotox SP
O=C(CC(=O)c1ccccc1)Nc1ccccc1 | 1 | 34* | / | 3 | 76* | 1.2 | 0.91 | 1.4 | -2 | -19 | -3
Cc1ccc(N/N=C2/CCCNC2=O)cc1 | 14 | 1 | / | 2 | 0 | / | / | / | / | / | /
C[C@@H]1CN([C@H](C)CO)C(=O)Cc2cc(NC(=O)Nc3ccc4c(c3)OCO4)ccc2O[C@H]1CN(C)C(=O)NC1CCCCC1 | / | / | / | / | 0 | / | / | / | / | / | /
Cc1ccc2[nH]c3c(c2c1)CCC3=O | 2 | / | -6 | 1 | 11 | / | / | / | / | / | /
C(=N\N1CCN(c2ccccc2)CC1)/c1ccccc1 | -5 | -2 | 91* | 5 | 63* | 0.99 | 1 | 1.5 | -1 | 10 | 0
C[C@H](CO)N1C[C@H](C)[C@H](CN(C)C(=O)CCC(F)(F)F)OCc2ccccc2-c2c(n(C)c3ccccc23)C1=O | / | / | / | / | 6 | / | / | / | / | / | /
COc1ccc(/C=N/N2CCOCC2)cc1OCc1ccccc1 | 9 | -4 | -1 | 2 | -8 | / | / | / | / | / | /
N#Cc1ccc(-c2cn3c(n2)SCC3)cc1 | / | 4 | 68 | 5 | 61* | 0.91 | 0.86 | 1.4 | -6 | -8 | -11
CN(C)c1ccc(-c2csc(C(O)c3ccccc3)n2)cc1 (stereo unspecified) | / | -2 | / | 2 | 61* | 1.1 | ? | 1.7 | -2 | 3 | -1
Cn1c(-c2ncc(F)cc2F)cc2onc(-c3c(F)cccc3Cl)c2c1=O | 50* | 40* | 87* | 2 | 91* | 0.9 | ? | 1.4 | 3 | 0 | 1
Cc1ccc(C(=O)CN2C(=O)NC3(CCCCCC3)C2=O)c(C)c1 | 6 | 24 | 115* | 4 | 80* | 1.1 | 0.9 | 1.4 | -7 | 12 | -17
CN(C)c1ccc(-c2csc(C(O)c3ccc(F)cc3)n2)cc1 (stereo unspecified) | / | 2 | / | 3 | 82* | 1.3 | 0.9 | 1.6 | -10 | -47 | -16
COC(=O)C(Cc1ccc(OC(=O)c2ccc(Cl)cc2)cc1)N1Cc2ccccc2C1=O (stereo unspecified) | 6 | -1 | 28 | 2 | 72* | 1.2 | 0.84 | 1.2 | 3 | -30 | -5
N#CCc1ccc(NC(=O)c2ccc(CN3CCc4ccccc4C3)cc2)cc1 | -1 | -1 | -6 | -3 | 17 | / | / | / | / | / | /
Cc1noc(C)c1S(=O)(=O)N(C)C[C@H]1OCc2ccccc2-c2ccccc2C(=O)N([C@@H](C)CO)C[C@@H]1C | / | / | / | / | 3 | / | / | / | / | / | /
C=CCc1ccc(OCC(O)CO)c(OC)c1 (stereo unspecified) | -4 | -1 | 3 | 3 | / | / | / | / | / | / | /
O=C(Cc1ccccc1)N/N=C/c1ccccc1OCc1ccc(Cl)cc1 | 19 | / | 69 | 3 | 101* | 1.2 | ? | 2.7 | -17 | 10 | -14
COc1cccc(C(=O)c2cc3cc(Cl)ccc3[nH]2)c1 | 16 | 14 | 23 | 2 | 78* | 1 | ? | 2.5 | -6 | -34 | 5
Cc1ccc2c(COC(=O)C34CC5CC(CC(C5)C3)C4)cc(=O)oc2c1 | 3 | / | 103* | 3 | 96* | 1.3 | 0.88 | 1.5 | 0 | -18 | -5
C[C@H]1CN([C@@H](C)CO)C(=O)c2cc(-c3ccc(F)cc3)cnc2O[C@H]1CN(C)C(=O)Nc1ccccc1F | / | / | / | / | -4 | / | / | / | / | / | /
C=C1C2(C(=O)Nc3ccc(SC(F)F)cc3)CCC(C2)C1(C)C (stereo unspecified) | 13 | -2 | 0 | 5 | 3 | / | / | / | / | / | /
COc1cccc(S(=O)(=O)N2CC[C@@H]3[C@H](CO)Nc4ccc(-c5ccc(C#N)cc5)cc4[C@@H]32)c1 | / | / | / | / | 7 | / | / | / | / | / | /
COc1ccc(OCc2cc(C(=O)N(Cc3nccn3C)C(C)C)no2)c2ccccc12 | 20 | 20 | 43 | 3 | 70* | 0.82 | 0.89 | 1.5 | 1 | -31 | -7
C1=NN(c2ccccc2)C=NN1c1ccccc1 | / | -5 | 68 | 2 | 69* | 0.9 | 0.87 | 1.7 | -5 | -13 | -60*
CCn1cnc2cc(NCc3ccccc3Cl)ccc21 | 0 | 12 | 87* | 7 | 77* | 1 | 1 | 1.3 | 2 | 2 | 11
SMILES | AHR activator | Wnt act | MITF act | GAA850 FXN act | esBAF inh | Ring1 derepress | Fgf4 repress | Bmi1 derepress | A549 cytotox | HepG2 cytotox SP | HEK293 cytotox SP
CCOC(=O)c1oc2cc(O)c(CC)cc2c(=O)c1-c1cscn1 | 47 | -1 | -5 | 1 | 3 | / | / | / | / | / | /
O=C(Nc1cccc(Cl)c1)c1ccc(OC(=S)N2CCOCC2)cc1 | 1 | 6 | 49 | 3 | / | / | / | / | / | / | /
CCC(=O)c1ccc(N2CCCC2)c(F)c1 | 10 | / | / | 2 | 57* | 1.1 | 0.91 | 1.4 | -4 | -21 | -11
COc1ccc(Br)cc1/C=C/c1ccc2cccc(O)c2n1 | 36 | 2 | -9 | 2 | 7 | / | / | / | / | / | /
O=C(Nc1ccc2c(c1)OCO2)c1cnc(Cl)c(Cl)c1 | / | -1 | 53 | 6 | 54* | 0.97 | 1.1 | 1 | 5 | -9 | -2
COCC(=O)Nc1ccc2c(c1)C(=O)N(C)C[C@H](OC)[C@H](C)CN(Cc1ccccc1F)[C@H](C)CO2 | / | / | / | / | -5 | / | / | / | / | / | /
Cc1ccc2c3c([nH]c2c1C)-c1nonc1CC3 | 23 | 11 | 47 | 5 | 55* | 1.2 | ? | 1.8 | -3 | -34 | -24
CCCC(=O)Nc1ccc2c(c1)C(=O)N(C)C[C@H](OC)[C@H](C)CN(C)[C@H](C)CO2 | / | / | / | / | 0 | / | / | / | / | / | /
